# Experimental data from paper PMC4336329 (PLoS ONE, 2015).
# The whole screen tested about 310,000 compounds, of which about 14,000 (4.5%) showed an effect of 50% or more. Effects have a minus sign here. Shown is part of a subset that was picked to be rich in strong results.
# Molecular target: human ether-à-go-go-related gene (hERG) potassium channel (human, UniProt Q12809)
# Assay: primary screen, population patch clamp on CHO cells stably expressing hERG; higher = less effect of the substance
# 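Also: peak tail current of the secondary pulse compared with the same well before compound.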
# human ether-à-go-go-related gene (hERG) potassium channel, sequence (Q12809 whole entry, looked up): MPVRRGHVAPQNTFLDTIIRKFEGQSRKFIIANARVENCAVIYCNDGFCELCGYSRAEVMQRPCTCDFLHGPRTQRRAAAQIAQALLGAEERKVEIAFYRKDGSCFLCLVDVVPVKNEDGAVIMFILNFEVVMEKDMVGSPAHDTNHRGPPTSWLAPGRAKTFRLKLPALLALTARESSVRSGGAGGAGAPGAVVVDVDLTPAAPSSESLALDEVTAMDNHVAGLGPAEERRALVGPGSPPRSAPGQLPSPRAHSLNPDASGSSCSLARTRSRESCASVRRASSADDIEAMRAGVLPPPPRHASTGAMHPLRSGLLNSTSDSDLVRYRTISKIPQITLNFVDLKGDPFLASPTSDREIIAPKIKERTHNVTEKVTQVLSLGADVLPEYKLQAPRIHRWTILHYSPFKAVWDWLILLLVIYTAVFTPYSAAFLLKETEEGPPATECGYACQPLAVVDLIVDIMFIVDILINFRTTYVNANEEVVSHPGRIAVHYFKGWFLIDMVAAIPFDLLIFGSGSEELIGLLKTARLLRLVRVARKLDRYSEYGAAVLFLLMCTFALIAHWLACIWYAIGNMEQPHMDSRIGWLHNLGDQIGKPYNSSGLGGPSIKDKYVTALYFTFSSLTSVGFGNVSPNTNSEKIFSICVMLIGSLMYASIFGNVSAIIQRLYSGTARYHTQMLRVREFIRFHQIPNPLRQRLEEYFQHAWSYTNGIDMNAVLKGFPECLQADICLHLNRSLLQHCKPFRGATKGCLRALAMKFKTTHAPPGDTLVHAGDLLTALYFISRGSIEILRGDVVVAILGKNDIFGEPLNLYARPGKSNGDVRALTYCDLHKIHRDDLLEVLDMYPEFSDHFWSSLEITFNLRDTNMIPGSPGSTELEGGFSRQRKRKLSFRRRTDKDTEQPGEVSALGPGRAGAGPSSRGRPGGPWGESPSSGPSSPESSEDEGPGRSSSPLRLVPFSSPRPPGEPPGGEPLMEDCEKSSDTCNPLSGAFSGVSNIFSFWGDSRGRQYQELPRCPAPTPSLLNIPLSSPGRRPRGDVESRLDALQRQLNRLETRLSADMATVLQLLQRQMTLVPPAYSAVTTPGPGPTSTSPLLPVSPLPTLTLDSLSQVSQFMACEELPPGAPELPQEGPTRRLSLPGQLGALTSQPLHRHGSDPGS
row,Structure (SMILES),"hERG current change (%, negative = inhibition) at 10uM"
1,O=C(Nc1ccccc1)c1ccc[n+](Cc2ccc([N+](=O)[O-])cc2)c1.[Br-],-4.25%
2,CC1CCC(N(C)C2CCN(C)CC2)CC1 (stereo not shown),11.3%
3,Cc1nc2c3ccccc3nc(NNC(=O)CCC(=O)N3CCN(c4ccccc4F)CC3)n2n1,-40.3%
4,Cc1ccc2c(cnn2C(=O)CCCC(=O)NCc2ccc(F)cc2)c1,-9.47%
5,CCOC(=O)CNC(=O)c1ccc(Br)s1,-9.48%
6,Clc1ccc(Oc2ncnc3oc(-c4ccccc4)cc23)cc1,4.39%
7,O=C(NC1CC2CCC(C1)N2Cc1ccccc1)c1ccccc1Cl (stereo not shown),-40.6%
8,CC1CCCN(C(=O)Cc2cn(Cc3cccc(Cl)c3)c3ccccc23)C1 (stereo not shown),-5.42%
9,O=C(NCCc1ccc(Cl)cc1)c1ccc(CS(=O)Cc2ccccc2Cl)o1 (stereo not shown),-30%
10,CC(C)c1ccc(C(=O)NCCCN2CCN(CCCNC(=O)c3ccc(C(C)C)cc3)CC2)cc1,-84.3%
11,O=C(NCCNC(=O)c1ccc([N+](=O)[O-])cc1)c1ccncc1,12%
12,Cc1cc(N2CCN(Cc3nc(-c4ccc(Cl)cc4)oc3C)CC2)cc(C)n1,-68.8%
13,O=C(CNC(=O)c1ccco1)OCc1cccc(Cl)c1,-7.25%
14,O=C(COC(=O)c1cc([N+](=O)[O-])ccc1N1CCOCC1)NCc1ccc(Cl)cc1Cl,-63%
15,Cc1oc(-c2ccc(Cl)cc2)nc1CN1CCCC(C(=O)NCc2ccccn2)C1 (stereo not shown),-67.8%
16,CCOc1ccc(NC(=S)N2CCCN(Cc3cc(C)ccc3C)C2)cc1,-57.8%
17,C=CCc1ccc(OCC(O)COc2ccc(CC=C)cc2OC)c(OC)c1,-24.5%
18,O=C(CCc1ccccc1)N1CCN(c2ccc(Cl)cc2)CC1,-35.1%
19,O=C(NCc1ccccc1)Nc1cccn(Cc2ccccc2Cl)c1=O,18.8%
20,COc1ccc(N2CCC(N3CCN(C)C(CCO)C3)CC2)cc1 (stereo not shown),10.2%
21,Cc1noc(/C=C/N(C)C)c1S(=O)(=O)N1CCc2ccccc21,-18.6%
22,Cc1cc(-c2ccccc2)c(C#N)c(SCC(N)=O)n1,-3.47%
23,OCCC1CN(Cc2cc(F)ccc2-n2cccn2)CCN1C1CCCC1 (stereo not shown),-29%
24,CSc1ncccc1C(=O)N1CCN(S(=O)(=O)c2ccc3ccccc3c2)CC1,-34.9%
25,COc1ccccc1N=Nc1c(C)noc1C,10.6%
